# Pf growth 48h: inhibits P. falciparum growth in the first generation, 48 h; hit rate 5.9% among 310,000; P. falciparum luciferase growth in erythrocytes, 48 h; Potency, µM (top dose mostly 28.7 µM), for the others: at the top dose activity change, negative = inhibition, hits mostly inhibitors; further: on the % scale 0 is the no-effect control and ±100 the full control effect
#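 Erythrocytes infected with P. falciparum carrying an integrated firefly luciferase reporter (2% hematocrit, 0.1% parasitemia final) were exposed to compounds in RPMI 1640 with 0.5% Albumax at 37 C, 5% CO2. Growth inhibition was scored as reduced luminescence.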
# SARS PLP yeast: inhibitors of SARS-CoV papain-like protease in yeast; S. cerevisiae expressing SARS-CoV PLpro, growth rescue; Potency, µM (top dose mostly 32.9 µM), for the others: at the highest dose activity, positive = growth rescue, actives largely listed as activators; hit rate 0.19% among 330,000; calls by dose curve; further: 0% is about no effect; nearly all actives have a fitted effect of over 55% in size
# Pf growth 96h: P. falciparum growth inhibition at 96 hour, primary screen for plastid delayed-death inhibitors; P. falciparum luciferase reporter growth, 96 h; Potency, µM (doses to about 28.7 µM), for inactives: top-dose activity change, negative = inhibition, hits mostly inhibitors; hit rate 6.9% among 320,000; AID 504834; further: on the % scale 0 is the no-effect control and ±100 the full control effect
#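 Readout is luminescence from an integrated firefly luciferase in P. falciparum. Red cells, 2% hematocrit and 0.05% parasitemia final, were cultured with compound through two parasite generations (96 hours) at 37 C, 5% CO2.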
# AMA1 RON2 block: disrupts binding of P. falciparum AMA1 to RON2; AID 720542; hit rate 0.2% among 360,000; AlphaScreen AMA1-biotinylated RON2 peptide binding; Potency, µM (series often up to 58.2 µM), inactives show at the highest dose activity change, negative = inhibition, usual class: inhibitors;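 further: 0% = vehicle wells and -100% = peptide control; nearly all actives have a fitted effect of over 45% in size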
#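 AMA1 (3D7) with his tag at 25 nM final met compounds first, then biotinylated RON2 peptide at 25 nM; detection used donor plus acceptor beads, 10 µg/mL apiece, read by AlphaScreen after 30 min at room temperature.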
# * marks the source's active call; other numbers are inactive results; u = inconclusive; x = not tested or not shown; ! = not active in a repeat; [ ] = remark or other dose. Sampled rows, rich in hits. Any-hit rate of the full collection: about 9.4%. Unless noted, the call rests on the fitted dose curve; in most records, active means well fitted curve in the direction sought with a large enough effect; inconclusive means small, poorly fitted or top-dose-only effect, or another doubt; inactive means no such curve, though single readings can be large; an effect the other way counts as inactive or inconclusive. Potency means the concentration at half of the fitted maximal effect.
SMILES,Pf growth 48h,SARS PLP yeast,Pf growth 96h,AMA1 RON2 block
CN1CCN(C(=S)NC(=O)c2ccccc2Br)CC1,-8.1%,0.5%,1.85µM*,-3.6%
CCc1ccc(C(=O)C(C)CN2CCCCC2)cc1 (stereo not drawn),-6.4%,x,1.51µM*,x
Cc1nnc2c(N3CCN(CCO)CC3)nc3ccccc3n12,-24.5%,0.5%,13.1µM*,-1.9%
CCN(C(=O)CSc1ncccc1C(=O)OC(C)C)c1cccc(C)c1,x,-36.3%,u,0.0%
CCc1ccc(/C=C2\Oc3cc(OC(=O)N4CCOCC4)ccc3C2=O)cc1,u,0.5%,10.4µM*,1.8%
COc1ccc(-n2c(C)cc(/C=C(\C#N)C(=O)NCc3ccco3)c2C)cc1,4.65µM*,-2.1%,u,-12.3%
COc1ccc(S(=O)(=O)N(C)C[C@@H]2Oc3c(NS(=O)(=O)c4cn(C)cn4)cccc3C(=O)N([C@@H](C)CO)C[C@@H]2C)cc1,x,-33.8%,x,11.1%
Cc1ccc(NC(=O)c2ccc(NCCc3ccccc3)c([N+](=O)[O-])c2)cc1F,0.3%,-19.0%,8.28µM*,-25.3%
CCOC(=O)c1c(C)nc2sc(C(=O)Nc3ccccc3)c(N)c2c1-c1ccc(OC)cc1,u,4.2%,9.7%[5.75 µM],50.9%
CCOC(=O)N1CCN(c2ccc3nnnn3n2)CC1,x,-1.4%,2.08µM*,-0.5%
Cc1cc(C(=O)COc2cccc3cccnc23)c(C)n1C,11.7µM*,-25.3%,3.29µM*,21.7%
O=Nc1c(-c2ccccc2)cc2ccccn12,4.65µM*,-19.8%,9.28µM*,5.7%
COC(=O)C(CCSC)NC(=O)Cn1ncc2c(=O)oc3ccc(C)cc3c21 (stereo not drawn),24.3%,19.8%,14.7µM*,9.9%
CCOC(=O)CSc1n[nH]c(=O)n1CCc1ccccc1,-9.5%,-0.1%,10.4%,10.1%
Cc1ccccc1NC(=S)NC(=O)c1cc(-c2ccccc2)nc2ccccc12,u,-1.9%,9.28µM*,62.3%
CS(=O)(=O)c1cnc(-c2ccccc2)nc1Oc1ccc(F)cc1,13.1µM*,3.9%,u,-5.8%
O=C(Nc1cccc(Br)c1)c1ccc2c(c1)SC1=NS(=O)(=O)CCN12,11.7µM*,-2.2%,11.7µM*,9.5%
CCOc1ccc(NC(=O)CNC(=O)c2ccc([N+](=O)[O-])cc2)cc1,6.9%[5.75 µM],0.1%,u,1.2%
CC(C)Nc1nc(Cl)nc(NNC(=O)C(C)Oc2ccccc2)n1 (stereo not drawn),-14.2%,-1.7%,1.65µM*,83.0%
COc1ccccc1NC(=O)Nc1nc(CC(=O)Nc2ccc(OC)c(OC)c2)cs1,u,2.2%,5.22µM*,-26.5%
COc1ccccc1N1CCN(C(=O)c2ccc(NC(C)=O)cc2)CC1,-0.7%,2.5%,u,8.8%
Cn1nnc(NC(=S)NC(=O)c2cccs2)n1,-11.1%,9.5%,0.0%,43.9%
Clc1ccc(C(c2nnnn2C2CCCC2)N2CCN(Cc3ccncc3)CC2)cc1 (stereo not drawn),u,-0.7%,x,-11.0%
O=C1NC2(CCCCCC2)C(=O)N1Cc1cccc([N+](=O)[O-])c1,3.6%[0.00184 µM],2.4%,-15.3%,-5.3%
COc1ccc(Cl)cc1N(CC(=O)N/N=C/c1ccc(OC(C)C)cc1)S(=O)(=O)c1ccc(C)c([N+](=O)[O-])c1,u,-11.4%,u,7.9%
SMILES,Pf growth 48h,SARS PLP yeast,Pf growth 96h,AMA1 RON2 block
C=CCC1C=CCC(CC=C)N1C(=O)c1ccccc1[N+](=O)[O-] (stereo not drawn),u,-4.6%,u,4.4%
Cc1ccc(NCCC(=O)c2ccc(Cl)c(Cl)c2)cc1,36.9%,-4.3%,0.0%,-23.1%
CCOC(=O)CN1C(=O)S/C(=C\c2ccc(-c3ccc(C(=O)O)c(Cl)c3)o2)C1=O,u,-0.2%,-17.6%,4.5%
O=C(Nc1ncc(Cc2ccccc2Cl)s1)c1ccc([N+](=O)[O-])cc1,0.0%,4.9%,u,28.9%
COC(=O)C(Nc1ccccc1Cl)(c1cc(C)c(O)c(C)c1)C(F)(F)F (stereo not drawn),9.28µM*,-25.9%,x,7.1%
c1ccc(C(c2nnnn2C2CCCC2)N2CCCCCC2)nc1 (stereo not drawn),x,-3.7%,-3.0%,1.1%
CC(=O)Nc1c(-c2ccccc2)nc2ccc(Cl)cn12,x,x,x,1.8%
O=C(CCl)Nc1cccc(S(=O)(=O)NC2=NCCC2)c1,3.29µM*,-0.4%,4.65µM*,-6.1%
COc1ccccc1C(=O)NCCCNc1ccc([N+](=O)[O-])cc1,0.8%,-14.2%,13.1µM*,18.6%
COc1ccc(Cn2nnnc2CN(Cc2cc3cc(C)ccc3[nH]c2=O)C2CCCC2)cc1,u,12.5%,-16.2%,-0.2%
CNC(=O)C1CC(=O)N(CCc2ccccc2)C(=Nc2ccc(OC)cc2)S1 (stereo not drawn),u,2.6%,50.8%,-0.5%
CSc1ccc(CN(C)C(=O)CNC(=O)c2ccc3c(c2)OCO3)cc1,4.15µM*,3.3%,8.28µM*,-6.1%
Cc1cc(C)nc(N/C(=N\S(=O)(=O)Cc2ccccc2)Nc2ccc(F)c(Cl)c2)n1,-8.4%,-11.1%,9.28µM*,1.6%
COC(=O)/C(C#N)=C/N(C)C,2.33µM*,-0.1%,46.0%,5.3%
COc1ccc(NC(=O)c2ccc(COCC(F)(F)F)cc2)cc1OC,7.8%,2.6%,u,-4.9%
COc1ccc(-c2csc(NC(=O)c3c(OC)cccc3OC)n2)cc1,5.86µM*,11.7%,u,-14.1%
OC(c1cccs1)(c1cccs1)C1C[N+]2(CF)CCC1CC2 (stereo not drawn),10.4µM*,0.5%,2.33µM*,6.4%
COc1ccc(-c2nnc3ccc(SC)nn23)cc1,71.0%,-12.0%,4.65µM*,20.0%
CN1CCCN(Cc2ccc(Cl)cc2Cl)CC1,x,-3.7%,-26.3%,-19.0%
CCOC(=O)c1[nH]c(C)c(CN(Cc2ccco2)C(=O)C(F)(F)F)c1C,10.4µM*,17.4%,1.1%,4.6%
O=C(CN(Cc1ccccc1)C(=O)CNS(=O)(=O)c1ccc(Cl)cc1)NCC1CCCO1 (stereo not drawn),28.7%,-3.3%,u,7.7%
Cc1nn(CC(=O)Nc2cc(S(=O)(=O)N(C)C)ccc2Cl)c(C)c1[N+](=O)[O-],-7.2%,-1.4%,u,-6.7%
O=C(O)C1CCN(c2ccc(S(=O)(=O)N3CCOCC3)cc2[N+](=O)[O-])CC1,9.9%,1.4%,-11.6%,-3.2%
C1=C[C@@H]2CCN(Cc3ccccc3)Cc3cccc(c32)C1,8.28µM*,0.0%,7.38µM*,0.0%
CCOC(=O)N1CCC(=NNc2ccnc3cc(Cl)ccc23)CC1,u,-5.4%,2.62µM*,-3.6%
CCC1CCCCN1CCCNC(=O)CCCOc1cc(=O)n(C)c2ccccc12 (stereo not drawn),-22.4%,-2.7%,6.57µM*,0.3%
CC1Cn2c(Cc3ccccc3)nnc2S1 (stereo not drawn),x,x,x,13.0%
CCCCOc1ccc(C(=O)N/C(=C/c2cccc([N+](=O)[O-])c2)C(=O)O)cc1,0.0%,-0.3%,18.6%,-6.7%
O=[N+]([O-])c1cc(C(F)(F)F)ccc1N1CCN(S(=O)(=O)c2ccc3ccccc3c2)CC1,u,-1.9%,-33.4%,-21.5%

# Source: PubChem BioAssay
